Results taken from ChEMBL document CHEMBL1157539, “Thousands of chemical starting points for antimalarial lead identification” (Nature, 2010).

tested on: HepG2; assay: GSK_TCMDC: Percent inhibition of human HepG2 cell line. Test compounds present at 10uM.; type: functional

SMILES	Inhibition
COc1cc2ncnc(Nc3ccc(OCc4ccccc4Br)c(OC)c3)c2cc1OC.Cl	11%
CCCN(c1ccc(C(F)(F)F)cc1[N+](=O)[O-])S(=O)(=O)C(c1ccccc1)c1ccc(C(F)(F)F)cc1[N+](=O)[O-] (stereo not given)	0%
COc1ccc(CN2CCC(N3CC(c4ccccc4)(c4ccccc4)OCC3=O)C2)c(O)c1.O=C(O)C(F)(F)F (stereo not given)	10%
O=C(Nc1ccc(Br)cc1)c1cc(Br)ccc1NS(=O)(=O)c1ccc(C(F)(F)F)cc1	53%
Cc1cccc2nc(-c3cccc(-c4ccc(NC(=O)NC5CC5c5ccccc5)cc4)c3)[nH]c12 (stereo not given)	25%
CC(C)(C)OC(=O)[C@H](CC(N)=O)NC(=O)c1ccc(-c2ccc(-c3nc4cc(C(F)(F)F)ccc4[nH]3)s2)cc1	62%
O=[N+]([O-])c1c(O)nc2c(c1O)CCC2	9%
COc1ccc2nc(C)cc(N/N=C/c3ccc([N+](=O)[O-])o3)c2c1	18%
Fc1ccc2[nH]c(-c3ccc(-c4ccc(CN5CCC(CCN6CCCCC6)CC5)cc4)s3)nc2c1.O=C(O)C(F)(F)F	96%
Cc1[nH]c(C)c(-c2csc3ccccc23)c(=O)c1Cl	7%
CS(=O)(=O)c1ccc(CCNCc2ccc(-c3ccc(CN(C(=O)c4ccc(Cl)nc4)C4CCN(Cc5ccccc5)CC4)cc3)nc2)cc1.O=C(O)C(F)(F)F	24%
Cc1ccc(-c2ccn(Cc3ccc(OCc4ccccc4)cc3)n2)cn1.Cc1ccc(-c2ccnn2Cc2ccc(OCc3ccccc3)cc2)cn1	1%
COc1ccc(C2CCN(CCCNC(=O)c3ccc(NC(=O)c4ccc(Cl)cc4)cc3)CC2)c(OC)c1	26%
CC(C)COc1ccc(Cl)cc1Cc1ccc(-c2nc3ccc(F)cc3[nH]2)o1	35%
O=C(/C=C/c1ccc(Cl)c(Cl)c1)NCCCCCN1CCC(CCCNC(=O)Nc2ccc(C(F)(F)F)cc2)CC1	0%
CCOc1cc(O)c(-c2nc(N)ncc2-c2ccc3c(c2)OCCO3)cc1CC	0%
CC(C)c1ccc(-c2noc(SCC(=O)N(C)c3ccc(F)cc3)n2)cc1	7%
CN(C)CCNCc1nc(-c2ccc3c(Nc4ccc(Cl)cc4F)ccnc3c2)cs1	0%
CN1CCN(c2cc3c(cc2Cl)CCN3C(=O)Nc2ccc(NC(=O)c3ccc(C(F)(F)F)cc3)cc2)CC1.Cl	98%
O=C(O)C(F)(F)F.c1ccc(CNCc2cccc(-c3cccc(-c4nc5ccccc5[nH]4)c3)c2)cc1	12%

SMILES	Inhibition
CC(=O)c1ccc2cc(C(=O)NC3CCC(CCN4CCc5ccc(-c6noc(C)n6)cc5CC4)CC3)[nH]c2c1.Cl (stereo not given)	28%
Br.CCC(ON1C(N)=NC(N)=NC1(C)C)c1ccc(Cl)cc1 (stereo not given)	68%
O=C(/C=C/c1ccc(Cl)c(Cl)c1)NCCCCCN1CCC(NC(=O)NC2CCCCC2)CC1	22%
Cn1ccnc1-c1nc2ccccn2c1NCC(=O)Nc1ccccc1N1CCCCC1	16%
CC(C)c1ccc(C(NC(=O)C2CCCCC2)c2ccc3cccnc3c2O)cc1 (stereo not given)	46%
CN1CCN(c2cccc(-c3nnc(-c4ccc(OCC(=O)NCc5ccc(C(F)(F)F)cc5)c([N+](=O)[O-])c4)o3)c2)CC1	35%
Fc1cccc(COc2ccc(Nc3ncnc4sc(C#CCNC5CCCC5)cc34)cc2Cl)c1	3%
Cn1cncc1-c1ccc2c(-c3ccsc3)cnc(N)c2c1	41%
CCCC1N=C(N)N=C(N)N1c1cccc(C(F)(F)F)c1.Cl (stereo not given)	22%
COc1ccc(CN2CCC(C(=O)Nc3cccc(-c4cccc(Cl)c4)c3)CC2)cc1O	25%
Cc1cccc(C(=O)Nc2ccnc(N3CCC(N(C)Cc4ccccc4)CC3)c2)c1.O=C(O)C(F)(F)F	12%
O=C(NCCNc1ccnc(NCc2ccc(F)cc2)n1)c1cc2ccccc2s1	6%
O=C(Nc1cccc(-c2ccc(-c3nc4cc(F)ccc4[nH]3)cc2)c1)c1csnn1	22%
CC(C)C[C@H](NC(=O)c1ccc(OCCN2CCOCC2)cc1)C(=O)N[C@H](/C=N/NC(=O)c1ccccc1)CCc1ccccc1	17%
O=C1CCCC1Sc1nc2ccccc2c(=O)n1-c1ccc(Cl)c(Cl)c1 (stereo not given)	10%
CNC(=O)Cc1ccc(C(=O)Nc2cccc(-c3csc(-c4nc5ccccc5[nH]4)c3)c2)cc1	36%
N#Cc1ccc(CN2CCC(Oc3ccc(NC(=O)c4cccs4)cc3Cl)CC2)cc1.O=C(O)C(F)(F)F	26%
O=C(O)C(F)(F)F.c1cc(CN2CCN(CCN3CCOCC3)CC2)cc(-c2csc(-c3nc4ccccc4[nH]3)c2)c1	27%
CCCCOc1cc(C)nc2ccc(NC(=O)COCC(=O)Nc3ccc4nc(C)cc(OCCCC)c4c3)cc12	0%
COc1ccc(-c2ccc(NC(=O)c3ccc(C#N)cc3)c(F)c2)cc1CN(C)CCN(C)C.O=C(O)C(F)(F)F	24%
